# POLB inh: blocks human DNA polymerase beta activity; P06746; Pol beta primer extension/strand displacement, fluorescence kinetic; Potency, µM (highest dose often 114 µM), actives largely listed as inhibitors; hit rate 1.3% among 340,000
#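 Reaction started by 50 nM substrate onto compound-treated Pol beta (10 nM, 15 min preincubation, room temperature); plates read at 0 min and 10 min. Normalized concentration-effect data fitted by four-parameter Hill equation.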
# Pol kappa inh-1: inhibitors of human DNA polymerase kappa. Q9UBT6. purified Pol kappa, fluorescent DNA synthesis assay, 10 min. Potency, µM (doses to about 107 µM), most hits filed as inhibitors. AID 588579. hit rate 0.53% among 400,000
#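 Here, compound and 10 nM enzyme are combined for 15 min at room temperature; adding 50 nM substrate (final) starts DNA synthesis, tracked by fluorescence at 0 and 10 min against buffer-only wells.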
# Pol iota inh: blocks human DNA polymerase iota activity. Q9UNA4. Pol iota fluorescent replication assay, 10 min. Potency, µM (series often up to 115 µM), hits mostly inhibitors. hit rate 1% among 390,000. AID 588590
# Target sequence (Q9UNA4 whole entry, looked up): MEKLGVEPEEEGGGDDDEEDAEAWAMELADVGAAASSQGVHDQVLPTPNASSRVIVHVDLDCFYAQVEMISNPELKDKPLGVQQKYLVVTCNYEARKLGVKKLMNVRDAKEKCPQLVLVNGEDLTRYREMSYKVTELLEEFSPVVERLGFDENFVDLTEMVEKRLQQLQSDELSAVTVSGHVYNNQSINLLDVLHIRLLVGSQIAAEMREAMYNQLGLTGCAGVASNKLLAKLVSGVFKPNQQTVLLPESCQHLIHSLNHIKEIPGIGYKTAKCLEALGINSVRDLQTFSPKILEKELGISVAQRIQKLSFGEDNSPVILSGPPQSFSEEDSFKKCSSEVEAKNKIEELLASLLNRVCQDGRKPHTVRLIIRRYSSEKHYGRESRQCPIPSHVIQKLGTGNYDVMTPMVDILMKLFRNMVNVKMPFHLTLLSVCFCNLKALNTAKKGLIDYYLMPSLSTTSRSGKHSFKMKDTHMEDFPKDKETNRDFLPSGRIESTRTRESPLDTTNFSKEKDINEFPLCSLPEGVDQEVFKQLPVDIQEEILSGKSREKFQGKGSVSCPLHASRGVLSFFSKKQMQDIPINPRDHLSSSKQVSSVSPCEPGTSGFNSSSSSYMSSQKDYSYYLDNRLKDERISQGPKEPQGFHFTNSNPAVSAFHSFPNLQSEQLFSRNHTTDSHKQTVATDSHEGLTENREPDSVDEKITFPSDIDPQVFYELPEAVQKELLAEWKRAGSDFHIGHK
#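 Pol iota at 10 nM preincubated 15 min with compounds at room temperature; reaction started with fluorescent substrate, 50 nM final. Fluorescence read kinetically at 0 and 10 min; buffer-only wells as negative control.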
# Pol eta inh-1: DNA polymerase eta (human) inhibition | Q9Y253 | recombinant Pol eta, fluorescent DNA replication assay | Potency, µM (top dose mostly 114 µM), usual class: inhibitors | hit rate 1.2% among 390,000
#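 Fluorescent replication assay: 50 nM final substrate added after a 15 min room-temperature compound preincubation with 10 nM enzyme. Signal taken at 0 min and again at 10 min.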
# KAT2A inh: blocks human GCN5L2 histone acetyltransferase; Q92830; GCN5L2 HAT assay, ThioGlo1 CoA-SH fluorescence; Potency, µM (titrated, usually from 58.9 µM), hits mostly inhibitors; hit rate 0.21% among 390,000; AID 504327
#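 GCN5L2 (20 nM) in 50mM HEPES pH 7.5, 0.1mM EDTA, 0.01% Tween-20 preincubated 15 min with compounds at room temperature. Reaction started with H3(1-25) 75uM, acetyl-CoA 70uM, ThioGlo1 50uM; CoA-thiol fluorescence (Ex340/Em540) read at 0 and 20 min.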
# GLS inh: blocks human kidney-isoform glutaminase activity. hit rate 0.21% among 410,000. Potency, µM (top dose mostly 45.5 µM), hits mostly inhibitors. GLS enzymatic activity, qHTS titration
#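 Human kidney-isoform GLS in 45 mM KH2PO4 pH 8.2, 0.02% Tween-20, with compound, started with 1mM L-Glutamine (added stock). Glutamate oxidase/HRP/Amplex red coupled fluorescence read at start and after 30 min at RT.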
# Pol kappa inh-2: confirmation of human DNA polymerase kappa inhibitors. shares compounds with Pol eta inh-1. purified Pol-kappa, fluorescent strand-displacement substrate. Potency, µM, actives largely listed as inhibitors. hit rate 76% among 920
# Pol eta inh-2: Pol eta (human) inhibition, cherry-pick confirmation; shares compounds with Pol eta inh-1; Pol eta primer extension, TAMRA/BHQ fluorescence, 10 min; Potency, µM, hits mostly inhibitors; hit rate 64% among 2,600; AID 720502
# A number is an active result; i = inactive; ? = inconclusive; nt = not tested or not shown; [ ] = another dose, or the depositor's remark. The list is not random: actives were taken first. Their share in the collection is about 2.4%. Calls come from the whole dose curve; as a rule, active = well fitted inhibition curve with a large enough effect; inconclusive = small, poorly fitted or top-dose-only effect, or another doubt; inactive = no such curve, though single readings can be large or run the other way.
SMILES,POLB inh,Pol kappa inh-1,Pol iota inh,Pol eta inh-1,KAT2A inh,GLS inh,Pol eta inh-2,others
CC(=O)N(CCC(c1ccccc1)c1ccco1)Cc1cccs1 (stereo not given),?,i,i,i,?,i,nt,
Cc1nnc(N/N=C/c2ccccc2F)n1N,i,i,?,i,i,i,nt,
COc1ccc(N2CC(C(=O)Nc3nnc(SCC(=O)NCc4ccco4)s3)CC2=O)cc1 (stereo not given),?,i,?,22.4µM,i,i,?,Pol kappa inh-2=42.3
COc1ccc(Sc2ccc(/C=C3\C(=O)NN(c4ccccc4)C3=O)o2)cc1,44.7µM,?,17.8µM,25.1µM,i,i,?,
Cc1cc(/C=C2\SC(=S)NC2=O)c(C)n1-c1ccc(O)cc1,50µM,?,?,50µM,i,i,nt,Pol kappa inh-2=?
C/C=C/c1ccc(OCC(=O)Nc2cc(OC)c(OC)c(OC)c2)c(OC)c1,i,i,i,i,i,i,nt,
CCn1c2ccccc2c2nnc(SC3CCOC3=O)nc21 (stereo not given),nt,i,i,nt,nt,nt,nt,
CSc1cccc(N2CC(C(=O)N(CC(C)C)c3c(N)n(Cc4ccccc4)c(=O)[nH]c3=O)CC2=O)c1 (stereo not given),nt,?,?,25µM,i,i,?,
Nc1nc(=S)c2ncn([C@@H]3O[C@H](CO)[C@@H](O)[C@H]3O)c2[nH]1,nt,i,i,i,i,i,nt,
Cc1oc(C(=O)O)cc1CSCc1ccoc1C(=O)O,i,?,?,3.16µM,i,?,30.1,
COc1ccc(CNc2ccc3cc(S(=O)(=O)N4CCCCC4)ccc3n2)cc1,i,i,i,i,i,i,nt,
CCn1c(C)nc2cc(C(=O)N/N=C(\C)c3ccc(N4CCOCC4)cc3)ccc21,i,i,i,i,i,i,nt,
O=C(Nc1ccc(Cl)cc1)Nc1nnc(-c2ccncc2)s1,i,i,i,?,i,i,nt,
CCc1ccc(NCc2cc3cc4c(cc3n(CC(=O)Nc3ccccc3OC)c2=O)OCCO4)cc1,?,i,i,i,i,i,nt,
COc1cc(N(C)C)c(OC)cc1/C=C/c1ccnc2ccccc12,nt,i,i,nt,nt,nt,nt,
Cc1cc(/C=C2\C=Cc3ccccc32)cc(C)c1[N+](=O)[O-],nt,i,i,nt,nt,nt,nt,
O=C(Nc1ccccc1)c1cccc(NC(=O)c2ccco2)c1,nt,i,i,i,nt,i,nt,
Cn1c(=O)n(C)c2cc(N3CCOCC3)c(NC(=O)c3ccc(Cl)cc3)cc21,i,i,i,i,i,i,nt,
CCOc1ccccc1NC(=O)CCS(=O)(=O)c1ccc(Br)cc1,10µM,?,17.8µM,17.8µM,i,i,23.9,
Cc1ccc([N+](=O)[O-])cc1S(=O)(=O)Nc1ccc(C(=O)NCc2ccccn2)cc1,nt,?,?,?,i,i,?,
Nc1ccc(C(=O)Nc2ccc3cc(S(=O)(=O)O)ccc3c2)cc1,nt,i,i,i,nt,i,nt,
C=CCn1c(SCC(=O)O)nnc1-c1cccc(Cl)c1,i,i,?,i,i,i,nt,
Cn1c(=O)oc2cc(S(=O)(=O)NCCC(=O)Nc3ccc(F)c(Cl)c3)ccc21,?,79µM,79µM,32µM,i,i,43,
CC(C)NS(=O)(=O)c1ccc2[nH]c3nc(SCC(=O)Nc4ccc(F)c(F)c4)nnc3c2c1,nt,79µM,79µM,nt,nt,nt,?,
COc1cc(-c2cc(=O)c3c(O)c(OC)c(OC)cc3o2)cc(OC)c1O,28.2µM,79.4µM,?,22.4µM,i,?,67.5,
SMILES,POLB inh,Pol kappa inh-1,Pol iota inh,Pol eta inh-1,KAT2A inh,GLS inh,Pol eta inh-2,others
C=CCOc1cc(Cl)ccc1C(=O)NCCN(CC)CC,nt,nt,nt,nt,nt,i,nt,
CC(=O)Nc1ccc(NC(=O)CC2Sc3ccccc3NC2=O)cc1 (stereo not given),i,i,i,i,i,i,nt,
COCCNS(=O)(=O)c1cc(-c2nn(C)c(=O)c3ccccc23)ccc1C,i,i,i,?,i,i,nt,
Cn1nc(C(=O)Nc2ccc(S(=O)(=O)Nc3ncccn3)cc2)ccc1=O,i,?,?,28µM,i,i,67,
C=CCN(CC=C)CC(=O)Nn1c(C)ccc1C,nt,?,?,20µM,nt,i,?,
C[C@@H](C(=O)O)c1ccc(C2CCCCC2)c2ccccc12,nt,nt,nt,nt,nt,i,nt,
CC[C@H](C)[C@H](NC(=O)[C@H](Cc1ccccc1)NC(=O)[C@H](CCC(=O)O)NC(=O)[C@H](CCCCN)NC(=O)[C@H](C)NC(=O)[C@H](C)NC(=O)[C@H](CCC(N)=O)NC(=O)CNC(=O)[C@H](CCC(=O)O)NC(=O)[C@H](CC(C)C)NC(=O)[C@H](Cc1ccc(O)cc1)NC(=O)[C@H](CO)NC(=O)[C@H](CO)NC(=O)[C@@H](NC(=O)[C@H](CC(=O)O)NC(=O)[C@H](CO)NC(=O)[C@@H](NC(=O)[C@H](Cc1ccccc1)NC(=O)[C@@H](NC(=O)CNC(=O)[C@H](CCC(=O)O)NC(=O)[C@H](C)NC(=O)[C@@H](N)Cc1cnc[nH]1)[C@@H](C)O)[C@@H](C)O)C(C)C)C(=O)N[C@@H](C)C(=O)N[C@@H](Cc1c[nH]c2ccccc12)C(=O)N[C@@H](CC(C)C)C(=O)N[C@H](C(=O)N[C@@H](CCCCN)C(N)=O)C(C)C,nt,i,nt,nt,i,nt,nt,
O=C(COC(=O)c1cncc(Br)c1)Nc1nnc(-c2ccccc2)o1,nt,?,?,40µM,nt,i,60,
N#C/C(=C\c1cccnc1)C(=O)Nc1ccccc1[N+](=O)[O-],i,i,i,32µM,?,i,76,Pol kappa inh-2=?
Cc1c(Cl)cnc(NC(=O)COC(=O)c2ccncc2)c1Cl,nt,i,50µM,25µM,i,i,nt,Pol kappa inh-2=?
O=C(CCS(=O)(=O)c1ccc(Br)cc1)NCc1cccs1,15.8µM,?,17.8µM,17.8µM,i,i,?,
N#Cc1c(N)n(-c2cccc(C(=O)O)c2)c2nc3ccccc3nc12,i,i,i,40µM,?,i,54,
O=C(O)CCCCCn1c(SCC(=O)c2ccc(O)c(O)c2)nc2ccsc2c1=O,40µM,?,?,2.8µM,i,i,17,Pol kappa inh-2=7.5
